Only some compounds are listed: those with a hit (about 12% of all), similar ones and a draw of the others.
G9a inh: G9a (human) methyltransferase inhibition; Potency, µM (series often up to 102 µM), inactives show top-dose activity, negative = inhibition, usual class: inhibitors; G9a H3K9 monomethylation, AlphaScreen, 2 h; 8.8% of 350,000 active; Q96KQ7; also: % is scaled to controls: 0 for no effect and ±100 for the full control effect; nearly all actives have a fitted effect of over 75% in size
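Signal arises when biotinylated H3K9 peptide, once monomethylated, bridges streptavidin donor and antibody-captured acceptor beads. Enzyme at 20 nM was preincubated 15 min with test compounds; peptide 500 nM and SAM 20 uM then reacted for 2 h.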
BAZ2B block: BAZ2B (human) inhibition; Potency, µM (series often up to 114 µM), without a hit: top-dose activity change, negative = inhibition, hits mostly inhibitors; AID 504333; 4.4% of 360,000 active; AlphaScreen BAZ2B-H3K14Ac peptide displacement; also: % is scaled to controls: 0 for no effect and ±100 for the full control effect; nearly all actives have a fitted effect of over 60% in size
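In this displacement format the biotinylated H3(5-23) peptide acetylated at Lys14 serves as ligand at 50 nM, with BAZ2B at 50 nM in PBS pH 7.4 containing 0.01% Tween-20. Donor and acceptor beads are 10 ug/mL final.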
HP1b binding inh: inhibitors of HP1-beta chromodomain binding to methylated histone tails | P83916 | AlphaScreen HP1-beta / biotin-H3K9me3 peptide binding | Potency, µM (doses to about 114 µM), without a hit: at the highest dose activity change, negative = inhibition, usual class: inhibitors | 0.56% of 390,000 active | AID 540317; also: nearly all actives have a fitted effect of over 70% in size
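HP1-beta protein (50 nM final) preincubated 30 min at room temperature with biotinylated H3(1-18)K9me3 peptide (50 nM) in PBS pH 7.4, 0.01% Tween-20, then compound added for 30 min. AlphaScreen streptavidin donor/nickel chelate acceptor beads (10 ug/mL final), 30 min dark, luminescence read.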
Sfp inh: blocks B. subtilis Sfp PPTase activity; Q9F4F7; Biochemical Sfp PPTase activity, qHTS; Potency, µM, for the others: largest response in the series, negative = inhibition, usual class: inhibitors; 3.5% of 310,000 active; AID 1490;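 also: the enzyme is Sfp with the accession as filed and its product quenches rhodamine fluorescence; 0% = enzyme reaction without inhibitor and -100% = no enzyme wells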
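Fluorescence-quenching assay with 15 nM Sfp, 5 uM rhodamine-CoA and 12.5 uM BHQ-2-labelled ybbR peptide in pH 7.6 Hepes/MgCl2 buffer. Enzyme was pre-incubated with compound for 15 min at room temperature. Rate was taken from the 30-min fluorescence change (525/598 nm).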
JMJD2A Tudor inh: JMJD2A Tudor domain (human) inhibition; O75164; AID 504339; 4.4% of 390,000 active; Potency, µM (doses to about 114 µM), inactives show at the highest dose activity change, negative = inhibition, actives largely listed as inhibitors; AlphaScreen JMJD2A-Tudor / H3K4me3 peptide binding; also: % is scaled to controls: 0 for no effect and ±100 for the full control effect; nearly all actives have a fitted effect of over 50% in size
The depositor's hits bear a star; ? = inconclusive; . = no result shown; [ ] = remark or other dose. Calls follow the shape of the dose curve; as a rule, active = well fitted curve in the direction sought with a large enough effect; inconclusive = small, poorly fitted or top-dose-only effect, or another doubt; inactive = no such curve, though single readings can be large; an effect the other way counts as inactive or inconclusive. Potency is read from the fitted curve at half-maximal effect.

SMILES	G9a inh	BAZ2B block	HP1b binding inh	Sfp inh	JMJD2A Tudor inh
Cc1cc(C)nc(NN2C(=O)/C(=C/c3ccc(O)cc3)SC2=S)n1	28.2µM*	?	-2.0%	-27.2%	?
CC(C)(C)c1ccc(NC(=O)c2ccc(=O)[nH]n2)cc1	15.5%[2.33 µM]	-1.7%	17.4%	5.8%	-12.5%
CCOc1ccc(C(c2c(O)cc(C)n(Cc3ccco3)c2=O)N2CCN(c3ccccc3)CC2)cc1 (stereo unspecified)	?	-23.6%	9.2%[57 µM]	.	?
COc1ccc(-c2cc3nc(C)c(CCC(=O)N4CCN(c5cccc(Cl)c5)CC4)c(C)n3n2)c(OC)c1	?	?	28.2%	.	-22.6%
N#Cc1c(NC(=O)c2cccc(S(=O)(=O)Nc3ccc(C(=O)O)cc3)c2)sc2c1CCCC2	50.1µM*	56.2µM*	-6.4%	2.3%	-35.9%
O=C/C(=C\Nc1ccc(Cl)cn1)c1nc2cc(Cl)ccc2o1	-9.6%[59 µM]	-1.9%	35.6%	4.7%	-2.5%
CCOC(=O)c1ccccc1-c1csc(NS(=O)(=O)c2ccc(Cl)cc2)n1	-35.4%[59 µM]	56.2µM*	20.0%	-0.8%	-10.5%
COc1ccc(C(=O)CN2CCN(c3ccc(F)cc3)CC2)cc1	.	?	25.4%	-4.9%	-18.1%
CCOC(=O)c1ccc(NC(=S)Nc2ccc3[nH]c(=O)[nH]c3c2)cc1	.	-5.9%	2.6%	39.8µM*	-10.0%
O=C(NC(=S)Nc1ccccc1[N+](=O)[O-])c1ccco1	?	-30.5%	-18.4%	56.2µM*	-34.0%
O=C(CSc1nc2nn(-c3ccccc3)c(=O)c-2c2n1CCCCC2)Nc1ccccc1[N+](=O)[O-]	?	-24.0%	14.3%	.	-27.4%
Cc1ccc(C)c(SCC(=O)N(C)CC(=O)Nc2ccc(N3CCOCC3)cc2)c1	44.7µM*	-34.7%	7.9%	.	-17.3%
Cc1nc(C)c(-c2ccc(SCc3cccc(F)c3)nn2)s1	24.5%	7.0%[57.1 µM]	42.4%	-21.4%	-2.7%
O=C(O)CNS(=O)(=O)c1c(Cl)cccc1Cl	4.9%	-1.0%	18.9%	4.4%	14.1µM*
NS(=O)(=O)c1ccc(NC(=S)NC2CCCC2)cc1	8.91µM*	-5.4%	28.8%	10µM*	5.6%
CC(C)(C)c1ccc(C(=O)CCCSC2=C(C#N)C(c3ccco3)C3=C(CCCC3=O)N2)cc1 (stereo unspecified)	?	-0.4%	11.0%	50.1µM*	?
COc1cccc(Cn2c(=O)c(CCc3ccccc3)nc3cnc(N4CCNCC4)nc32)c1	4.8%[0.501 µM]	.	.	79.4µM*	.
Cc1cc(C)c2c(c1)c(C)cc1nnc(SCC(=O)c3ccc(F)cc3)n12	-43.5%[59 µM]	-12.6%	63.5%	.	-3.3%
CN(O)/C=C1\C(=O)Nc2ccccc21	50.1µM*	-6.3%	-8.9%	50.1µM*	-28.3%
CCOc1ccc(S(=O)(=O)Nc2ccc(OC)c(Cl)c2)c2cccnc12	8.0%[59 µM]	-30.2%	10.6%	.	-28.0%
COc1ccc(CCNc2oc(-c3ccccc3OC)nc2C#N)cc1	?	?	-22.9%	-6.0%	?
Cc1ccccc1-n1c(Cc2cccs2)n[nH]c1=S	?	-5.1%[57.1 µM]	1.0%	?	8.91µM*
COc1ccc(CCNC(=O)Cn2cc(S(=O)(=O)Cc3ccc(F)cc3)c3ccccc32)cc1OC	3.8%[59 µM]	-2.6%	7.4%	.	-22.1%
CCOC(=O)C1CCCN(C(=O)Cn2cnc3c2c(=O)n(C)c(=O)n3C)C1 (stereo unspecified)	-32.9%	2.6%	36.1%	9.2%	0.7%
CCOC(=O)c1c(NC(=O)C2COc3ccccc3O2)sc2c1CC(C)(C)NC2(C)C (stereo unspecified)	56.2µM*	?	13.6%	?	-28.4%
SMILES	G9a inh	BAZ2B block	HP1b binding inh	Sfp inh	JMJD2A Tudor inh
COc1ccc(CNC(=O)Cn2nc(C)n3cccc3c2=O)cc1	12.2%[59 µM]	-20.5%	31.3%	9.3%	4.1%
OCCN1CCN(C(c2cccs2)c2ccc3cccnc3c2O)CC1 (stereo unspecified)	?	20µM*	.	15.8µM*	.
COC(=O)Oc1ccccc1C(=O)O	.	.	.	10.4%	.
O=C(Nc1cccc(F)c1)C1CCCN(S(=O)(=O)c2cccc3cccnc23)C1 (stereo unspecified)	39.0%	-4.3%	35.7%	8.3%	-14.5%
O=C(CN1CCCCCC1)Nc1ccc(Br)cc1	-7.7%[12.7 µM]	7.9%	24.0%	2.6%	-1.3%
CCCCN1CCC(n2c(=O)[nH]c3ccccc32)CC1	9.47µM*	.	.	.	.
Cc1ccc2cc3c(N)c4c(C)ccc(C)c4nc3nc2c1	?	.	-11.8%	-3.0%	?
COc1ccc(CNCc2ccc(OC)c3ccccc23)cc1	-18.2%	?	-17.5%	3.2%	?
CC(=O)NC1CCCC(NC(C)=O)C1 (stereo unspecified)	.	.	17.2%	.	-0.7%
Cc1ccc(-c2nnc3c4ccccc4c(-c4ccccc4)nn23)cc1	-5.9%[59 µM]	-7.8%	29.4%	.	-6.2%
Cc1ccccc1-c1cc(C(=O)NCc2cccc(Br)c2)n(CC2CC(c3cccnc3)=NO2)n1 (stereo unspecified)	.	.	17.7%	.	-21.5%
CC(=O)NNc1nc2ccccc2s1	?	2.0%	20.1%	9.8%	-25.8%
O=C(CN1C(=O)CCC1=O)Nc1ccc(Cc2ccc(NC(=O)CN3C(=O)CCC3=O)cc2)cc1	17.2%	5.8%	35.5%	3.8%	1.7%
O=c1cc(Cl)nc2ccccn12	.	.	11.0%[57 µM]	.	6.9%
c1ccc(-c2sc3ccccc3c2-c2ccc(OCCN3CCCC3)cc2)cc1	.	.	-15.1%	.	50.1µM*
Cc1ccc(-c2csc(NC(=O)c3ccc(-c4ccccc4)cc3)n2)o1	-8.8%[59 µM]	?	?	22.4µM*	?
Cc1oc(/N=C/c2ccc(O)cc2O)c(C#N)c1C	44.7µM*	-3.7%	-4.2%	-18.8%	-6.5%
COC(=O)/C=C1/SC(=NC(=O)c2ccc(Cl)cc2)NC1=O	.	.	-13.9%	.	?
O=C(OCc1nc2ccccc2[n+]([O-])c1C(=O)c1ccccc1)c1cccs1	?	?	-18.4%	-8.3%	79.4µM*
COc1ccc(-c2oc3cccnc3c2-c2ccc(OC)nc2)cc1	101.0%	27.4%	75.4%	-20.1%	51.7%
COc1ccc(-n2c(=O)c3ccccc3c3ccccc3c2=O)c(OC)c1	10µM*	-8.0%	29.8%	5.0%	-30.3%
Cc1csc(N2CCN(c3cc4nc(-c5ccncc5)[nH]c4cc3Cl)CC2)n1	7.94µM*	?	24.7%	79.4µM*	79.4µM*
O=C(O)c1ccc2c(c1)[C@@H]1C=CC[C@@H]1[C@H](c1ccccn1)N2	.	.	?	.	6.31µM*
COc1ccc2c(c1)O[C@@H](c1ccc3c(c1)OCO3)[C@H](OC(=O)Nc1ccc(C)c(Br)c1)C2=O	.	.	.	1.1%	.

Bioassay records deposited in PubChem BioAssay by National Center for Advancing Translational Sciences (NCATS).
